Experimental data: PubChem BioAssay (NCATS)
Records with an inconclusive call do not appear. Activity calls are given as the source filed them. Calls follow the shape of the dose curve; as a rule, active = well fitted cell-killing curve with a large enough effect; inconclusive = small, poorly fitted or top-dose-only effect; inactive = no such curve, though single readings can be large or run the other way.

Assay: qHTS of pediatric cancer cell lines to identify multiple opportunities for drug repurposing: Primary screen for Rh41 cells (AID 1347108); also: nearly all actives have a fitted effect of over 70% in size;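 as to activity change, negative = cytotoxic: luminescence drop marks cytotoxic hits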
Settings: Rh41 rhabdomyosarcoma viability, CellTiter-Glo luminescence, 48 h; series mostly up to 46 µM; activity change, negative = cytotoxic: at the top concentration
Summary of the method: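 Cells seeded at 500-1,000 cells/well in growth media, rested 5 hours at 37 degrees C, 5% CO2, then dosed; MIPE compounds at 11-point (from 0.78 nM) and NPC at 8-point (from 0.59 nM) final concentrations. Viability by CellTiter-Glo luminescence after 48 hours.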
Potency is read from the fitted curve at half-maximal effect.

SMILES	Potency	activity change, negative = cytotoxic
CN(C)C(=S)SSC(=S)N(C)C	211 nM (active)	–
C=CC[C@]1(O)CC[C@H]2[C@@H]3CCC4=CC(=O)CCC4=C3C=C[C@@]21C	–	4.56% (inactive)
CC1Sc2c(C(=O)O)c(=O)c3cc(F)c(N4CCNCC4)cc3n21 (stereo not drawn)	–	-5.82% (inactive)
CC#C[C@]1(O)CC[C@H]2[C@@H]3C[C@H](C)C4=CC(=O)CC[C@]4(C)[C@H]3CC[C@@]21C	–	7.13% (inactive)
Cc1ccc([N+](=O)[O-])[c]2c1[O][Hg]2	668 nM (active)	–
CCOC(=O)c1cncn1C(C)c1ccccc1 (stereo not drawn)	–	18% (inactive)
C[C@@H]1CN(C2CCC(C#N)(c3ccc(F)cc3)CC2)CC[C@]1(C(=O)O)c1ccccc1 (stereo partly drawn)	–	13.7% (inactive)
CC(C)(O)C(Cl)(Cl)Cl	–	31.7% (inactive)
CCCCCCCCCCCC[N+](C)(C)CCOc1ccccc1	16800 nM (active)	–
O=C(O)Cc1ccccc1	–	6.19% (inactive)
O=C1NCN(c2ccccc2)C12CCN(CCCOc1ccc(F)cc1)CC2	–	9.73% (inactive)
CCC1(CC)C(=O)NC(=O)NC1=O	–	-0.416% (inactive)
CN1C[C@@H](NS(=O)(=O)N(C)C)C[C@@H]2c3cccc4c3c(cn4C)C[C@H]21	–	8.6% (inactive)
Cc1c(Cl)c(=O)oc2cc(OP(=O)(OCCCl)OCCCl)ccc12	–	19.4% (inactive)
C[C@]12CC[C@H](O)CC1=CC[C@@H]1[C@@H]2CC[C@]2(C)C(=O)CC[C@@H]12	–	18.8% (inactive)
CN1[C@@H]2CC[C@H]1CC(OC(=O)c1cc(Cl)cc(Cl)c1)C2 (stereo partly drawn)	–	-10.7% (inactive)
CCCC[N+]1(C)[C@@H]2CC(OC(=O)[C@H](CO)c3ccccc3)C[C@H]1[C@@H]1O[C@@H]12 (stereo partly drawn)	–	9.59% (inactive)
NC(=O)OCCCc1ccccc1	–	34.6% (inactive)
